# Where “and” joins values, the source holds several entries; their conditions need not be identical. Identical values can stand only once. Some compounds were tested as several samples or in several runs, with calls that do not always agree. Calls of active or inactive are those of the source. Rule for the calls: active = hit-call score of the fitted dose curve at least 0.9, where 1 is the maximum; inactive = score below 0.9.
# Read-out: Interferon-gamma inducible Protein 10 (IP10), CXCL10 (gene 3627)
# Assay: BSK_BE3C_IP10: BioMAP Diversity Plus: BE3C Assay for Interferon-gamma inducible Protein 10 (IP10) Biomarker Activity (AID 2283034)
# Details: primary human bronchial epithelial cells; actives raise or lower the signal
# Procedure: BSK_BE3C is a cell-based, multiplexed-readout assay that uses bronchial epithelial cell, a human lung primary cell, with measurements taken at 24 hours after chemical dosing in a 96-well plate.BSK_BE3C_IP10 is an assay component measured in the BSK_BE3C assay. It measures IP-10 antibody related to regulation of gene expression using ELISA technology.Data from the assay component BSK_BE3C_IP10 was analyzed into 1 assay endpoint. This assay endpoint, BSK_BE3C_IP10, was analyzed with bidirectional fitting relative to DMSO as the negative control and baseline of activity. Using a type of binding reporter, gain or loss-of-signal activity can be used to understand changes in the signaling as they relate to the gene CXCL10. Furthermore, this assay endpoint can be referred to as a primary readout, because this assay has produced multiple assay endpoints where this one serves a signaling function. To generalize the intended target to other relatable targets, this assay endpoint is annotated to the cytokine intended target family, where the subfamily is chemotactic factor.
# The levels of cell surface (or secreted, indicated by the prefix "s") biomarker endpoints were measured by ELISA. Overt cytotoxicity to cells in confluent adherent cultures (all systems other than the BT system) was assessed by measuring total protein levels using sulforhodamine B (SRB) staining in parallel cultures at the time of biomarker measurements, indicated as SRB endpoints. For proliferation assays for adherent cell types, individual cell types are cultured at sub-confluence and relative cell numbers quantified by SRB staining at time points optimized for each system (48 h: 3C and CASM3C systems; 72 h: BT and HDF3CGF systems; 96 h: SAg system). SRB was performed by staining cells with 0.1% SRB after fixation with 10% TCA and reading wells at 560 nm.Viability and proliferation of PBMC (T cells) was quantified by Alamar Blue reduction for the SAg and BT systems. For PBMC viability (referred to as PBMC Cytotoxicity within the assay endpoint names), cells were plated (75,000/well in a 96-well plate) and then chemical samples added for 1 h before addition of activators, SEB and TSST-1 (20 ng/mL final concentration each). Cells were incubated for 90 h. Then, Alamar Blue (20 uL/well) (Invitrogen, Cat DAL1100) was added for 6 h, and the plates were read with a fluorescence microplate reader at 546/580 nm (excitation/emission). For PBMC proliferation, cells were plated and activated as above but incubated for only 16 h prior to addition of Alamar Blue. Plates were read after 6 h.
Compound,AC50,outcome
CC(C)Oc1cc(-n2nc(C(C)(C)C)oc2=O)c(Cl)cc1Cl,33.9 µM (active),–
CCCCNC(=O)n1c(NC(=O)OC)nc2ccccc21,–,inactive
Cc1ccc(-c2c(Cl)nc(C#N)n2S(=O)(=O)N(C)C)cc1,6.57 µM (active),–
N#Cc1nn(-c2c(Cl)cc(C(F)(F)F)cc2Cl)c(N)c1S(=O)C(F)(F)F (stereo not given),23.2 µM (active),–
COC(=O)c1ccccc1C(=O)OC,–,inactive
C=CC1(C)OC(=O)N(c2cc(Cl)cc(Cl)c2)C1=O (stereo not given),–,inactive
CC1COC(Cn2cncn2)(c2ccc(Oc3ccc(Cl)cc3)cc2Cl)O1 (stereo not given),31.7 µM (active),–
CS/C(C)=N/OC(=O)N(C)SN(C)C(=O)O/N=C(\C)SC,25.9 µM (active),–
N#Cc1cc(Br)c(O)c(Br)c1,23.5 µM (active),–
CCCCNC(=O)OCC#CI,34 µM (active) and 31.1 µM (active),–
C=CCC1=C(C)C(OC(=O)C2C(C=C(C)C)C2(C)C)CC1=O (stereo not given),35 µM (active) and 39 µM (active),inactive
Oc1ccccc1-c1ccccc1,–,inactive
CCCN(CCC)c1c([N+](=O)[O-])cc(S(N)(=O)=O)cc1[N+](=O)[O-],36.9 µM (active) [middle of 4 runs],–
OC(c1ccc(Cl)cc1)(c1cncnc1)c1ccccc1Cl (stereo not given),30.3 µM (active),–
COc1nc(NC(C)C)nc(NC(C)C)n1,–,inactive
CC(C)C1(C)N=C(c2nc3ccccc3cc2C(=O)O)NC1=O (stereo not given),–,inactive
COC(=O)N(OC)c1ccccc1COc1ccn(-c2ccc(Cl)cc2)n1,8.98 µM (active),–
CCOc1cc(Oc2ccc(C(F)(F)F)cc2Cl)ccc1[N+](=O)[O-],–,inactive
CC(C)(C)c1ccc(CSc2cnn(C(C)(C)C)c(=O)c2Cl)cc1,23.5 µM (active),–
COc1nc(C)nc(NC(=O)NS(=O)(=O)c2ccccc2Cl)n1,–,inactive

Compound,AC50,outcome
CCOC(=O)CC(SP(=S)(OC)OC)C(=O)OCC (stereo not given),–,inactive
CCNc1nc(Cl)nc(NC(C)C)n1,–,inactive
CO/C=C(/C(=O)OC)c1ccccc1Oc1cc(Oc2ccccc2C#N)ncn1,21.1 µM (active) and 26.1 µM (active),–
COc1ccc(C(c2ccc(OC)cc2)C(Cl)(Cl)Cl)cc1,32.8 µM (active),–
Cc1cc(Cl)ccc1OCC(=O)O,–,inactive
O=C(Nc1ccccc1)Nc1ccnc(Cl)c1,–,inactive
Fc1ccc(Oc2ccnc3cc(Cl)cc(Cl)c23)cc1,28.7 µM (active),–
CCOC(=O)C(Cl)Cc1cc(-n2nc(C)n(C(F)F)c2=O)c(F)cc1Cl (stereo not given),–,inactive
CNC(=O)ON=CC(C)(C)SC,–,inactive
C=CCC1=C(C)[C@@H](OC(=O)[C@@H]2[C@@H](C=C(C)C)C2(C)C)CC1=O,30.6 µM (active),–
CCc1nn(C)c(C(=O)NCc2ccc(C(C)(C)C)cc2)c1Cl,25.7 µM (active),–
COP(N)(=O)SC (stereo not given),–,inactive
C#CCOS(=O)OC1CCCCC1Oc1ccc(C(C)(C)C)cc1 (stereo not given),16.3 µM (active),–
CC1=C(C(=O)Nc2ccccc2)SCCO1,–,inactive
COP(=S)(OC)Oc1nc(Cl)c(Cl)cc1Cl,–,inactive
Cc1c(F)c(F)c(COC(=O)C2C(/C=C(\Cl)C(F)(F)F)C2(C)C)c(F)c1F (stereo not given),–,inactive
O=C(O)c1nc(Cl)ccc1Cl,–,inactive
N#CC(CCc1ccc(Cl)cc1)(Cn1cncn1)c1ccccc1 (stereo not given),33.7 µM (active),–
CCCC1COC(Cn2cncn2)(c2ccc(Cl)cc2Cl)O1 (stereo not given),–,inactive
